# Test results as given in PubChem BioAssay AID1159606 (Sanford-Burnham Center for Chemical Genomics, 2016).
# Hit rate of the full screen: of about 360,000 compounds, about 7,300 (2%) were called active. Many of the other results were omitted from the sample, so actives are more common in it than they were. Unmarked numbers belong to inactive results. Rule as the data show it: active = inhibition above about 50%; inactive = the rest.
# Test: inhibitors of TWEAK-Fn14 signaling, primary screen, luciferase reporter cells, uHTS (AID 1159606)
# Details: TWEAK-stimulated Fn14 reporter cells, luciferase luminescence, 8 h; at 10 µM; active compounds read high
row,Structure (SMILES),inhibition
1,O=C(NCCOc1ccccc1)c1ccccc1,54.9% (active)
2,CCOc1ccc(NC(=O)c2ccc(NC(=O)CN3C(=O)C(=O)N(CC(C)C)C3=O)cc2)cc1,-46.8%
3,COc1ccccc1OCCCC(=O)Nc1ccc2c(c1)OCCO2,-33.3%
4,CC(=O)N1C(C)c2ccccc2C(C)(C)CC12CCCCC2 (stereo not drawn),-11.4%
5,O=c1c2cc(Br)ccc2nc(-c2cccc(Cl)c2)n1O,12.1%
6,CCCS(=O)(=O)Nc1ccc(-c2cn3c(n2)SCC3)cc1,-17.6%
7,CCCCCc1c(-c2cccc(Br)c2)ncn1CCc1ccccc1OC,-2.04%
8,Cc1ccc(S(=O)(=O)CCC(=O)Nc2nnc(CC(C)C)s2)cc1,-1.46%
9,O=C(c1ccc(C(F)(F)F)cc1)N1CCC(=O)N([C@H](COCc2ccccc2)Cc2ccccc2)CC1,13.8%
10,COc1ccc(CNc2nnnn2C)cc1,2.29%
11,CCNC(=S)NNC(=O)c1ccc2ncccc2c1,1.76%
12,O=C(Nc1ccc2c(c1)OCCO2)c1ccc(Cl)c(S(=O)(=O)N2CCCCC2)c1,56.7% (active)
13,CC(=O)N1Cc2cc(C(=O)NCc3cccc(F)c3)nc(-c3cccc(C4=CCCC4)c3)c2[C@H]1CCO,-25.9%
14,CCCCN(C)CCNC(=O)C1CCCN(S(=O)(=O)c2cccc3nsnc23)C1 (stereo not drawn),-0.5%
15,CC1=NNC(=O)C1Cc1c(Cl)cccc1Cl (stereo not drawn),4.96%
16,CCOc1ccc(NC(=S)N2CCC(NC(=O)c3ccccc3)CC2)cc1,-4.25%
17,COc1ccc(Nc2cc(=O)oc3ccccc23)cc1,12.8%
18,Cc1cc2nc(-c3ccc(NC(=O)c4cccnc4)cc3)oc2cc1C,52.2% (active)
19,COc1ccc(N2C(=O)C(O)C2c2ccc(C)cc2)cc1 (stereo not drawn),6.39%
20,CC1Sc2ccc(S(=O)(=O)CCC(=O)NCc3ccccc3Cl)cc2NC1=O (stereo not drawn),0.42%

row,Structure (SMILES),inhibition
1,CC1(C(=O)NS(=O)(=O)c2ccccc2)CCN1C(=O)C/C=C/c1ccccc1 (stereo not drawn),-7.09%
2,O=C(C1CCC1)N1CCN(S(=O)(=O)c2ccc([N+](=O)[O-])cc2)CC1,4.46%
3,O=S(=O)(c1ccc(F)cc1)N1CCN=C1SCc1cccc(F)c1,-11.2%
4,Nc1nnnn1/N=C/c1cc([N+](=O)[O-])ccc1O,-1.63%
5,CN(Cc1cn(Cc2ccc(C(F)(F)F)cc2)nn1)C1CN(Cc2cn(Cc3ccc(C(F)(F)F)cc3)nn2)S(=O)(=O)C1 (stereo not drawn),33.8%
6,COc1ccc(C(=O)/C=C/Nc2ccccn2)cc1,97.4% (active)
7,CCCCOCCCNC(=O)C[C@@H]1C[C@@]2(C(=O)OC)CCCCC=C2N(CCC2=CCCCC2)C1=O,11%
8,CN(C)N=Nc1ccc2nc[nH]c2c1,-9.3%
9,COc1ccccc1OCc1nc2ccccc2s1,72.9% (active)
10,CCCn1c(N)c(C(=O)CSc2nc3ccccc3c(=O)n2-c2ccc(OC)cc2)c(=O)[nH]c1=O,2.25%
11,CCOc1cccc(/C=C/c2ccc3ccccc3n2)c1OC(C)=O,60% (active)
12,O=C(c1ccc(F)cc1)N1CCC(n2nnc3ccccc32)CC1,-5.58%
13,COc1ccccc1-n1c(SCC(=O)Nc2ccc(Cl)cc2)nc(O)c(Cc2ccccc2)c1=O,-7.18%
14,CCOC(=O)CCc1c(C)c2ccc(OCc3nn[nH]n3)c(C)c2oc1=O,11.4%
15,Cc1ccc(N(CC(=O)Nc2cc(C)cc(C)c2)S(=O)(=O)c2cccc3nonc23)cc1,9.38%
16,O=C(NCc1cccc(C(F)(F)F)c1)c1ccc2sc(COCCO)nc2c1,-7.3%
17,CCC(C)NCC(=O)Nc1ccc([N+](=O)[O-])cc1C(=O)Nc1ccccc1F (stereo not drawn),3.23%
18,COCc1c(N)c(C)nc(Cl)c1C#N,12.4%
19,COCC1CCCCN1C(=O)c1cc(COc2ccc(C)c(C)c2)on1 (stereo not drawn),-33.8%
20,O=S(=O)(NCCCCCCNS(=O)(=O)c1c(F)cccc1F)c1ccc2c(c1)OCCO2,16.7%

row,Structure (SMILES),inhibition
1,C=CCN(CC=C)C(=O)CN1C(=O)c2ccccc2C1=O,15.1%
2,COc1cc(SC)ccc1C(=O)Nc1nc(C)cs1,102% (active)
3,Cc1ccc(NNC(=O)C2CCC2)cc1C,-5.21%
4,CC1CN(C(=O)CCC(=O)NCCCN2CCC(Cc3ccccc3)CC2)c2cc(Cl)ccc2O1 (stereo not drawn),-12.8%
5,O=C1CC(NNc2ccccc2)C(=O)N1c1cccc(Cl)c1 (stereo not drawn),15.1%
6,Cc1oc2c(C)c3oc(=O)c(CC(=O)N[C@@H](CC(C)C)C(=O)N[C@@H](Cc4ccccc4)C(=O)O)c(C)c3cc2c1C,-9.29%
7,CCOc1ccc(S(=O)(=O)Nc2cccc(C(=O)NCC3(N4CCCCC4)CCCCC3)c2)cc1,-1.13%
8,N#Cc1cccc(NC(=O)c2cc(C3CCCCN3C(=O)CCc3ccccc3)on2)c1 (stereo not drawn),26.1%
9,CCc1ccccc1OCC(=O)Nc1ccc2c(c1)OCCO2,-1.57%
10,COc1ccc(S(=O)(=O)Nc2ccc3oc(C)c(C(C)=O)c3c2)cc1,54.4% (active)
11,O=C(CCCN1C(=O)C(c2ccccc2)Oc2cccnc21)Nc1ccccc1Br (stereo not drawn),-8.78%
12,COc1cccc(C(=O)OCC(=O)c2[nH]c(C)c(C(C)=O)c2C)c1,-4.4%
13,Cc1ccccc1S(=O)(=O)N1[C@@H](c2cccc(Cl)c2)C(C(=O)OC(C)(C)C)=CC[C@H]1c1ccc(Cl)cc1,-24.3%
14,Cc1cc(C)nc(S/C=C/C(=O)c2ccccc2)n1,93.2% (active)
15,CCC(C)Cn1c(O)cc2nn(-c3nc4ccccc4s3)c(=O)c-2c1C (stereo not drawn),61.6% (active)
16,COc1ccc(COC[C@H](CC(C)C)N2CCN(C(=O)c3cccc(C(F)(F)F)c3)CCC2=O)cc1,0.93%
17,Cc1nnc(SC(C(=O)Nc2cc(Cl)cc(Cl)c2)c2ccccc2)[nH]c1=O (stereo not drawn),-1.44%
18,Cc1cc(C(=O)COC(=O)CNC(=O)c2ccc(F)cc2)c(C)n1Cc1ccco1,71.8% (active)
